Laboratory results as given in PubChem BioAssay (NCATS).
Records with an inconclusive call do not appear. The source made the active and inactive calls. Calls follow the shape of the dose curve; as a rule, active = well fitted curve in the direction sought with a large enough effect; inconclusive = small, poorly fitted or top-dose-only effect, or another doubt; inactive = no such curve, though single readings can be large; an effect the other way counts as inactive or inconclusive.

What was measured:
[1] = system: Zika virus NS2B-NS3 protease (linked construct); experiment: Primary screen NINDS Rhodamine qHTS for Zika virus inhibitors (AID 1347160); also: potency is read from the fitted curve at half-maximal effect; nearly all actives have a fitted effect of over 55% in size
Procedure, shortened: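 Each compound, titrated, sat 15 min with 25 nM linked protease before 1.5 microM Rhodamine110 substrate went in. Fluorescence gain over the next 15 min, in pH 8.0 Tris with Tween 20, gave Hill-fitted curves.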

[2] = OV-KATE Cancer Cell Toxicity qHTS against the NCATS CANVASS Library (AID 1347345)
Procedure, shortened: (§1)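 Bortezomib titration and single-dose wells served as plate controls. Test compounds, 11 points, acted on 1000 cells/well for 72 h at 37 degrees C; CellTiter-Glo luminescence quantified remaining viable cells.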

[3] = HPAF-II Cancer Cell Toxicity qHTS against the NCATS CANVASS Library (AID 1347346); also: series mostly up to about 38 µM; nearly all actives have a fitted effect of over 55% in size
Procedure, shortened: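 First, HPAF-II cells are plated (1000 cells/well) and held 4 h at 37 degrees C. Next, compounds are pin-transferred as an 11-point series. After 72 h, CellTiter-Glo is added and luminescence measured.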

[4] = UWB1.289 Cancer Cell Toxicity qHTS against the NCATS CANVASS Library (AID 1347347); also: series mostly up to about 38 µM; nearly all actives have a fitted effect of over 60% in size
Procedure, shortened: as §1

[5] = OV-SAHO Cancer Cell Toxicity qHTS against the NCATS CANVASS Library (AID 1347348); also: series mostly up to about 38 µM; nearly all actives have a fitted effect of over 55% in size
Procedure, shortened: as §1

[6] = Panc-1005 Cancer Cell Toxicity qHTS against the NCATS CANVASS Library (AID 1347349); also: series mostly up to about 38 µM; nearly all actives have a fitted effect of over 60% in size
Procedure, shortened: as §1

[7] = SW1088 Cancer Cell Toxicity qHTS against the NCATS CANVASS Library (AID 1347350); also: series mostly up to about 38 µM; nearly all actives have a fitted effect of over 75% in size
Procedure, shortened: as §1

[8] = U-118MG Cancer Cell Toxicity qHTS against the NCATS CANVASS Library (AID 1347351); also: series mostly up to about 38 µM
Procedure, shortened: as §1

[9] = COV-362 Cancer Cell Toxicity qHTS against the NCATS CANVASS Library (AID 1347352); also: series mostly up to about 38 µM
Procedure, shortened: (§2)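 First, 1000 cells go into each well and rest for 4 hours. Next, an 11-point dilution range is pinned in. Plates then incubate 72 hours before CellTiter-Glo addition and luminescence reading.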

[10] = A2780 Cisplatin Sensitive Ovarian Cancer Cell Toxicity qHTS against the NCATS CANVASS Library (AID 1347353); also: nearly all actives have a fitted effect of over 60% in size
Procedure, shortened: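 Cells are plated at 750 per well and rest for 4 hours. Compounds are added across eleven concentrations, and incubated 72 hours before ATP is quantified by luminescence.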

[11] = UWB1.289-WTBRCA1 Cancer Cell Toxicity qHTS against the NCATS CANVASS Library (AID 1347354)
Procedure, shortened: as §2

[12] = HEK-293 Cancer Cell Toxicity qHTS against the NCATS CANVASS Library (AID 1347355); also: series mostly up to about 46 µM; nearly all actives have a fitted effect of over 65% in size
Procedure, shortened: as §2

[13] = HPAF-II 24hr Apoptosis Induction qHTS against the NCATS CANVASS Library (AID 1347356)
Procedure, shortened: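 Cells seeded at 500 per well, then compounds pin-transferred in an 11-point concentration series. After 24 hours at 37 degrees C, Caspase-Glo 3/7 was added and luminescence measured following 15 min at room temperature.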

[14] = HEK293 18hr Apoptosis Induction qHTS against the NCATS CANVASS Library (AID 1347357)
Procedure, shortened: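 Cells seeded at 500/well in DMEM + 10% FBS. Compounds pinned, 11 concentrations. 18 h, 37 degrees C/5% CO2. Caspase-Glo 3/7 added, 15 min RT dark, luminescence read.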

[15] = HEK293 24hr Apoptosis Induction qHTS against the NCATS CANVASS Library (AID 1347359)
Procedure, shortened: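 Caspase-3/7 activation measured as luminescence from the DEVD-based Caspase-Glo reagent, 15 min at room temperature, following 24-hour compound treatment of HEK293 cells.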

[16] = HEK293 12hr Apoptosis Induction qHTS against the NCATS CANVASS Library (AID 1347361)
Procedure, shortened: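 Cells are seeded, dosed with an 11-point compound series and incubated 12 hours. Caspase-3/7 activity is detected by luminescent DEVD-substrate reagent after 15 minutes at room temperature.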

[17] = target: Luciferin 4-monooxygenase (Photinus pyralis) (UniProt P08659); experiment: Firefly luciferase counterscreen qHTS: Assay Interference Panel against the NCATS CANVASS Library (AID 1347363); also: series mostly up to about 57 µM
Luciferin 4-monooxygenase (Photinus pyralis), sequence (P08659 whole entry, looked up): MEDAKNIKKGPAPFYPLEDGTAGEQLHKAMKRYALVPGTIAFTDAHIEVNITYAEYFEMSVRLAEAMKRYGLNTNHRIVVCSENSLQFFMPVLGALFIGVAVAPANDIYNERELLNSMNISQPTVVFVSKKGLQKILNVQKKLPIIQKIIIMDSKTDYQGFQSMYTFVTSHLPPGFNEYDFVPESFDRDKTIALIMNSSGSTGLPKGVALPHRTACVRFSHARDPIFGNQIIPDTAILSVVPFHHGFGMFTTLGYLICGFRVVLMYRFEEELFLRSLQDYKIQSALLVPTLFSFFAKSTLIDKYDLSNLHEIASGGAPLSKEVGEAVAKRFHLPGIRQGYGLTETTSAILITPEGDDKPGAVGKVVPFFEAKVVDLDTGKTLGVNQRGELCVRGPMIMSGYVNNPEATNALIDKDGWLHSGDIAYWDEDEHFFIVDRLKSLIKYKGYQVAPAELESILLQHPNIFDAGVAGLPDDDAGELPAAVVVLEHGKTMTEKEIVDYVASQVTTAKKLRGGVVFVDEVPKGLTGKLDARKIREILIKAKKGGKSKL
Procedure, shortened: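 Luminescence inhibition readout: compounds (11-point qHTS) sat 15 min at room temperature with substrate mix (0.013 mM luciferin and ATP), then firefly luciferase was added and signal read 5 min later.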

[18] = KB-3-1 Cancer Cell Toxicity qHTS against the NCATS CANVASS Library (AID 1347366); also: series mostly up to about 46 µM; nearly all actives have a fitted effect of over 75% in size
Procedure, shortened: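 Luminescence from CellTiter-Glo (10 min, room temperature) measured KB-3-1 viability after 72 hr compound exposure at 37C. Cells were seeded at 500/well and tested in an 11-point series.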

[19] = qHTS for ATAD5 Agonist screened against the NCATS CANVASS Library (AID 1347367);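 also: luciferase reporter driven by ATAD5 which rises upon DNA damage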
Procedure, shortened: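 HEK293T-ATAD5 luc reporter; 2000 cells/well; 5hr settle; cpd 11-pt qHTS; 16hr 37C 5% CO2 dark; viability by CellTiter-Fluor (AFC fluorescence); then luciferase luminescence, 30min RT.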

[20] = G06 Cancer Cell Toxicity qHTS against the NCATS CANVASS Library (AID 1347368); also: series mostly up to about 46 µM; nearly all actives have a fitted effect of over 60% in size
Procedure, shortened: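 Cells were plated at 500 per well, then compounds were added over an 11-point range. After 72 hr at 37C, CellTiterGlo was added and luminescence measured as ATP content.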

[21] = MCF7 Cancer Cell Toxicity qHTS against the NCATS CANVASS Library (AID 1347369)
Procedure, shortened: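 Cells seeded at 500/well, then compound pinned. Plates incubated 72 hr at 37C, 5% CO2. CellTiterGlo added; luminescence read.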

[22] = qHTS for ATAD5 Antagonist screened against the NCATS CANVASS Library (AID 1347370);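 also: HEK293T cells carrying an ATAD5 luciferase reporter co-treated with 10 µM 5-fluorouridine; series mostly up to about 46 µM; nearly all actives have a fitted effect of over 65% in size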
Procedure, shortened: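 Compounds (11-point) co-dosed with 10 µM 5-FUrd for 16 h at 37 °C onto HEK293T-ATAD5 luciferase reporter cells. Viability measured by CellTiter-Fluor fluorescence, then ATAD5 reporter signal by luminescence.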

[23] = J3T Cancer Cell Toxicity qHTS against the NCATS CANVASS Library (AID 1347371);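 also: J3T is a canine glioma cancer cell line seeded at 500 cells per well; series mostly up to about 46 µM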
Procedure, shortened: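 Luminescence from CellTiterGlo, reporting cellular ATP, serves as the viability measure after 72 hr compound treatment of J3T canine glioma cells seeded at 500 cells/well.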

[24] = target: Nuclear receptor subfamily 1 group I member 3 (Homo sapiens) (UniProt Q14994); experiment: qHTS for Constitutive Androstane Receptor (CAR) Agonist screened against the NCATS CANVASS Library (AID 1347373);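 also: every well also contained 1.5 µM PK11195 alongside the test compound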
Nuclear receptor subfamily 1 group I member 3 (Homo sapiens), sequence (Q14994 whole entry, looked up): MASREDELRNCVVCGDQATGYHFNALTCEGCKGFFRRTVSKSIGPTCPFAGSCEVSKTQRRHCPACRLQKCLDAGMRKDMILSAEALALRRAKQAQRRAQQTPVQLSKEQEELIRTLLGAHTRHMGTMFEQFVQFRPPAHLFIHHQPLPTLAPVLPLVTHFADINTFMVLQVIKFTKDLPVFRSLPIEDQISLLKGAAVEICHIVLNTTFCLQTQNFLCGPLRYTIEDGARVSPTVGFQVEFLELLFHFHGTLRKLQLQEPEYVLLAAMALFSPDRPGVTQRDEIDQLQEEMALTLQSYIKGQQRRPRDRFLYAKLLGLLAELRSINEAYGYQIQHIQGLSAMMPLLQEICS
Procedure, shortened: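 Cells were plated and allowed to attach for 4hr, then dosed with compound in an 11-point series alongside 1.5uM PK11195. After 24hr at 37C, viability was measured fluorometrically and CAR-driven CYP2B6 reporter luminescence was recorded.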

[25] = qHTS for Hypoxia signaling pathway (HIF-1) antagonists against the NCATS CANVASS Library (AID 1347374)
Procedure, shortened: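 Antagonism scored as loss of CoCl2-driven (60 uM stock added) HRE beta-lactamase signal, read by CCF4 FRET at 460/530 nm. Compounds were tested in an 11-point series on ME-180 reporter cells for 17 hrs at 37C, with parallel CellTiter-Glo cytotoxicity.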

[26] = qHTS for Hypoxia signaling pathway (HIF-1) agonists against the NCATS CANVASS Library (AID 1347375)
Procedure, shortened: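 Cells plated and rested 5 h, compounds pinned in DMSO across 11 concentrations, incubated 17 h at 37C, loaded with CCF4-AM for 2 h, fluorescence read at 460 and 530 nm, then CellTiter-Glo luminescence measured for viability and normalization.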

[27] = 10-beta competent E. coli microbial cell viability qHTS against the NCATS CANVASS Library (AID 1347376); also: series mostly up to about 46 µM
Procedure, shortened: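 Bacterial suspension diluted to 0.2 OD was dosed with compounds, 11-point series, then held overnight at 37C. BacTiter-Glo reagent was added, and after 20 min at room temperature ATP-dependent luminescence was measured.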

[28] = DH5-alpha competent E. coli microbial cell viability qHTS against the NCATS CANVASS Library (AID 1347377); conditions: outcome: dose series up to 46.1 µM unless noted
Procedure, shortened: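 Bacteria were dispensed at 0.2 OD, then compounds were pin-transferred. Plates were incubated overnight at 37C, after which BacTiter-Glo was added and luminescence measured 20 min later.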

[29] = qHTS for Inflammasome Signaling Inhibitors: IL-1-beta AlphaLISA screen against the NCATS CANVASS Library (AID 1347379);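 also: human THP-1 cells primed with LPS then triggered with ATP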
Procedure, shortened: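 Secreted IL-1B from human THP-1 cells quantified by AlphaLISA 16 hr after compound addition (final up to 57.5 uM). A 1 hr compound pretreatment preceded inflammasome activation with 250 ng/mL LPS plus 1.25 mM ATP (final).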

[30] = qHTS for Antimalaria activity screened against the NCATS CANVASS Library (AID 1347380);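 also: Plasmodium falciparum strain Dd2 asexual parasites grown in red blood cells; series mostly up to about 29 µM; nearly all actives have a fitted effect of over 40% in size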
Procedure, shortened: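 Compounds are titrated over 11 concentrations onto Dd2 parasite cultures (0.3% parasitemia, 2.5% hematocrit). Growth over 72 h at 37C in low oxygen is measured as SYBR Green DNA fluorescence after lysis.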

[31] = Inflammasome Signaling qHTS Counterscreen: IL-1-beta AlphaLISA counterscreen against the NCATS CANVASS Library (AID 1347381);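 also: cell-free check with purified IL-1β in medium and no THP-1 cells; series mostly up to about 57 µM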
Procedure, shortened: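 Purified IL-1-beta (4 pg/well) + compound, 11-pt conc. series; acceptor beads 6 ug/mL + biotin-Ab 0.6 nM final, 1 h RT; SA-donor 24 ug/ml final, 30 min dark RT; read ex 680/em 615.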

[32] = qHTS for Activators of p53 Stress Response Pathway screened against the NCATS CANVASS Library (AID 1347388)
Procedure, shortened: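 Beta-lactamase reporter driven by p53 response elements in HCT-116 cells, read as the 460 nm/530 nm emission ratio after CCF4 loading, following 16 h of exposure to an 11-point series. Cell viability was measured in the same wells by CellTiter-Glo luminescence.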

[33] = qHTS assay for small molecule disruptors of mitochondrial membrane potential screened against the NCATS CANVASS Library (AID 1347389)
Procedure, shortened: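 Mitochondrial depolarization in HepG2 cells is scored as a falling aggregate-to-monomer fluorescence ratio after 1 hr compound exposure and 30 min staining with Mito-MPS dye at 37C, each compound tested as an 11-point titration.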

[34] = Secretion counterscreen for inhibitors of the SERCaMP assay screened against the NCATS CANVASS Library (AID 1347390);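 also: light from luciferase secreted into medium read as a measure of general secretion; series mostly up to about 77 µM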
Procedure, shortened: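 SH-SY5Y-GLuc STOP cells; 4 h attach; cpds 0.001 - 77 uM (qHTS, 11 pts), 20 h 37C/5% CO2; coelenterazine in glow buffer; luminescence, 5 s exposure.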

[35] = qHTS for activators of Nrf2/ARE signaling pathway screened against the NCATS CANVASS Library (AID 1347391); also: nearly all actives have a fitted effect of over 60% in size
Procedure, shortened: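 Beta-lactamase reporter signal, read as 460 and 530 nm emission under 405 nm excitation after 2 h CCF4 loading, reflected ARE activation in HepG2 cells treated 16 h with an 11-point series.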

[36] = qHTS for activators of dead-cell proteases activity screened against the NCATS CANVASS Library (AID 1347392);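 also: luminescence from protease leaking out of membrane-damaged cells cleaving impermeant substrate; rising signal means more cytotoxicity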
Procedure, shortened: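 Luminescent dead-cell protease readout (AAF-aminoluciferin, 15 min, room temperature) after 5 h compound treatment of HepG2 cells (2000/well, pre-attached 18 h). Eleven concentrations.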

[37] = qHTS for inhibitors of ER calcium dysfunction: SERCaMP assay screened against the NCATS CANVASS Library (AID 1347393);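 also: series mostly up to about 77 µM; lower secreted reporter signal means inhibitor of ER calcium depletion; nearly all actives have a fitted effect of over 40% in size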
Procedure, shortened: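 Thapsigargin-induced ER calcium depletion drives GLuc-SERCaMP secretion from SH-SY5Y cells; compounds given 16 h beforehand were scored by lowered coelenterazine luminescence after 4 h challenge.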

[38] = Vero-766 cells viability qHTS against the NCATS CANVASS Library: Counterscreen for Zika virus inhibition assay (AID 1347394)
Procedure, shortened: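 Vero 766, no virus; 1000 cells/well; o/n attach; cpd 11-pt; 72 h, 37C, 5% CO2; CTG luminescence; cell-free media wells = 100% inhibition.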

[39] = qHTS for inhibitors of Wild type Zika virus screened against the NCATS CANVASS Library (AID 1347396);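 also: ATP luminescence of surviving cells so rescue from viral cell killing; series mostly up to about 46 µM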
Procedure, shortened: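 Vero 766 (African green monkey) cells, 1000 per well, attached overnight, then compounds were added in an 11-point series before wild-type Zika virus infection. After 72 h at 37C, cell viability was read as CellTiter Glo luminescence.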

[40] = Viability qHTS for inhibitors of the SERCaMP assay screened against the NCATS CANVASS Library (AID 1347400); also: series mostly up to about 92 µM; nearly all actives have a fitted effect of over 70% in size
Procedure, shortened: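 Seed SH-SY5Y-GLuc SERCaMP MJH297 cells at 1000 per well, incubate 4 h, add compounds across an 11-point range, incubate 48 h at 37C, then add CellTiter-Glo and read luminescence.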

Measured: Potency

C=C1C[C@@]23C=CC(=O)[C@@](C)(CCC(=O)Nc4c(O)ccc(C(=O)O)c4O)C2C[C@@H]1C(O)C3 (stereo not given in full)
inactive: [2] | [3] | [4] | [5] | [6] | [7] | [8] | [9] | [10] | [11] | [12] | [13] | [14] | [15] | [16] | [17] | [18] | [19] | [20] | [21] | [22] | [23] | [24] | [25] | [26] | [27] | [28] | [29] | [30] | [31] | [32] | [33] | [34] | [35] | [36] | [37] | [38] | [39] | [40]
active: [1] 44 µM
